Screens from PubChem.
Rpn11 block = inhibitors of human proteasome Rpn11. O00487. human 26S proteasome, Ub4-pepOG fluorescence polarization; 20S core pre-blocked with epoxomicin. inhibition, % at 20 µM. 0.59% of 360,000 active. AID 588493;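 active = inhibition at 20 µM, scaled to each plate's controls, above about 33%, limit read from the data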
Target sequence (O00487 whole entry, looked up): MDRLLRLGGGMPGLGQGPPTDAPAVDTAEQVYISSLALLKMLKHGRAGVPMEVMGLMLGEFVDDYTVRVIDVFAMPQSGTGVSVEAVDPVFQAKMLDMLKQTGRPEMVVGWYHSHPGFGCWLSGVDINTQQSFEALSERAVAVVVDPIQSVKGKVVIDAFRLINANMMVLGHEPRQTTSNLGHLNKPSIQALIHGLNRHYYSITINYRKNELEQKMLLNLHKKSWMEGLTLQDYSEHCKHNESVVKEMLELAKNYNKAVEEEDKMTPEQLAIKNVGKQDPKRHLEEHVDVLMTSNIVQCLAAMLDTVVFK
TPT1 inh = inhibitors of Candida albicans tRNA 2'-phosphotransferase TPT1; recombinant caTPT1, FP RNA substrate dephosphorylation; inhibition, % at 5 µM; 0.81% of 300,000 active; AID 1962;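 active = inhibition above the mean of all tested compounds plus 3 SD, set per screening campaign, cut at about 24% in these data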;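 note: plate controls were DMSO alone for no effect and ferristatin control at 100 nM for full effect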
IDE cell inh = inhibitors of human insulin-degrading enzyme in cells; P14735; HEK cells, FAbetaB cleavage, fluorescence polarization; inhibition, % at 5.59 µM; 0.41% of 320,000 active; AID 434962;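 active = percent inhibition above the average of all tested compounds plus 3 SD, set per screening campaign, cut at about 16% in these data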;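 note: IDE supplied by intact live HEK cells; FP after avidin binding of uncleaved biotin substrate so inhibition keeps polarization high; 0% = DMSO wells and 100% = 60 µM reference IDE inhibitor Ii1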
Rin1 Abl inh = human Rin1-Abl interaction inhibition | TR-FRET Rin1/Abl binding, biochemical | inhibition, % at 7.35 µM | 0.4% of 360,000 active | AID 588664; in the data active = inhibition above about 5%, passing the limit was not always enough
IDE act = IDE (human) activation, cell-based. P14735. HEK cells, FAbeta-B cleavage, fluorescence polarization; 0% vehicle, 100% cell-free pure enzyme wells. activation, % at 5.96 µM. 0.073% of 340,000 active. AID 493087;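 active = activation above the mean of all tested compounds plus 3 SD, set per screening campaign, cut at about 17% in these data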
Calb FLC = C. albicans growth modulation with fluconazole | C. albicans CaCi-2 (fluconazole-resistant clinical isolate) + fluconazole, Alamar Blue growth, 48 h | growth inhibition, % (no concentration beside the values) | 0.57% of 300,000 active | AID 1979;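 active = growth inhibition above about 58% in most replicates, limit read from the data, passing the limit was not always enough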;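 note: all wells also contain fluconazole at 8 µg/ml as a sub-toxic cotreatment; 0% = median of DMSO wells and 100% = median of geldanamycin control wells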
Rin1-Abl confirm = Rin1-Abl interaction inhibition confirmation; shares compounds with Rin1 Abl inh; TR-FRET Rin1-Abl binding, purified proteins; inhibition, % at 7.35 µM; 49% of 1,300 active
GFP quencher = counter-screen for Rin1-Abl inhibitors: GFP fluorescence quenchers; inhibition, % at 6.75 µM; 8.5% of 1,300 active; inhibitors/quenchers counterscreen; shares compounds with Rin1 Abl inh; AID 602125;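 note: ABL1-eGFP fusion protein alone without its partner RIN1-SBP; 0% = protein with vehicle and 100% = wells lacking protein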
* hit, by the source's call; ? = inconclusive; / = not tested or not shown. Hits are enriched below; roughly 2.3% of the tested compounds scored in any of these assays. Cut-off read from the data, not from the text of the source, unless noted: active = inhibition above about 6.5%; inactive = the rest.

SMILES	Rpn11 block	TPT1 inh	IDE cell inh	Rin1 Abl inh	IDE act	Calb FLC	Rin1-Abl confirm	GFP quencher
CCCC(=O)NC(c1ccco1)c1cc([N+](=O)[O-])c2cccnc2c1O (stereo not drawn)	19	-1	-5	9.3*	-1	109*	-3	5
O=S(=O)(Cc1ccccc1)N1CCN(c2ncccn2)CC1	4	-2	3	7.2*	-3	?	-1	0
COc1ccc(/C=C/C(=O)NCc2cccnc2)cc1	-4	0	7	-4	4	-3	/	/
CCc1ccc(OCC(=O)NC2CCCCC2)c(Br)c1	-7	-1	0	2	5	-13	/	/
CC1Cc2c([nH]c(=O)n(-c3ccccc3)c2=O)O1 (stereo not drawn)	-2	/	/	3	1	/	/	/
Cc1c(C(=O)O)cccc1-c1ccc(/C=C2/NC(=O)N(c3ccccc3)C2=O)o1	-5	-2	5	2	2	20	/	/
CCC(=O)NC(c1ccco1)c1cc(Br)c2cccnc2c1O (stereo not drawn)	22	/	/	7.9*	/	/	8.1*	4
COc1c(/C=C2\SC(=Nc3ccccc3Cl)NC2=O)cccc1[N+](=O)[O-]	-3	1	6	3	3	42	/	/
CCCC(=O)NNC(=O)CCC(=O)Nc1ccccc1Cl	1	0	4	3	7	2	/	/
CCCCN(C)C(=O)c1ccc2c(c1)S(=O)(=O)c1ccccc1C2=O	8	-1	2	10*	-1	22	-3	2
COc1cccc(CNC(=O)Cn2nc(C)c([N+](=O)[O-])c2C)c1	-3	0	4	-1	5	-4	/	/
O=C(CC1SCCNC1=O)Nc1cccc(C(F)(F)F)c1 (stereo not drawn)	2	2	5	7.8*	0	15	4	0
CC1=NN(c2ccccc2)C(=O)/C1=C\c1ccc(Oc2ccc([N+](=O)[O-])cc2[N+](=O)[O-])cc1	12	0	0	7.4*	2	-39	1	0
O=C(NCc1ccccc1Cl)c1cccc2c1C(=O)c1ccc(-c3ccc(OC(F)(F)F)cc3)cc1S2(=O)=O	6	/	2	4	-2	/	/	/
CN(Cc1ccccc1)C(=O)c1nc2ccccn2c1CN1CCc2sccc2C1	4	1	0	9.8*	-1	-9	-2	-1
O=C(O)c1ccccc1-c1ccccc1C(=O)Nc1ccc(F)cc1	-1	0	0	4	4	-5	/	/
COc1ccc(CN2CCC(Oc3ccc(C(=O)N4CCCCC4)cc3)CC2)cc1C	0	-1	0	15*	3	-3	10*	-3
Oc1ccc(/C=N/NC(=S)Nc2cccnc2)c(O)c1O	2	/	/	31*	-18	57	19*	15*
CN(C(=O)c1ccc(NC(=O)Cc2ccc(NC(=O)C3CCN(C(=O)C4CCCCC4)CC3)cc2)cc1)C1CC1	-4	/	7	68*	2	/	66*	-1
CC1(C(=O)Nc2ccc(F)cc2F)CCN1C(=O)Cc1ccccc1 (stereo not drawn)	-3	/	/	0	/	/	/	/
CCOC(=O)c1c(NC(=O)c2ccc(S(=O)(=O)N3CCOCC3)cc2)sc2c1CCN(C(C)C)C2	6	6	-6	-3	11	-18	/	/
CC1CCc2sc3ncnc(N4CCOCC4)c3c2C1 (stereo not drawn)	-2	-1	0	-2	3	5	/	/
O=C(NN=Cc1c(O)ccc2ccccc12)c1ccncc1	/	/	/	4	-69	/	/	/
N#C/C(=C\c1cccc(O)c1)C(=O)N1CCCCC1	2	1	-1	0	5	10	/	/
COC(=O)Nc1nc(-c2ccc(F)cc2)c(C)s1	-1	3	-3	5.2*	4	-5	-2	0
SMILES	Rpn11 block	TPT1 inh	IDE cell inh	Rin1 Abl inh	IDE act	Calb FLC	Rin1-Abl confirm	GFP quencher
Cc1cccc(C(=O)N2CCCC(CCC(=O)N3CCN(c4ccccn4)CC3)C2)c1C (stereo not drawn)	-3	1	2	12*	2	-5	4	0
CCC(c1nnc(SCC(=O)Nc2nnc(-c3ccccc3)o2)o1)N(C)C (stereo not drawn)	6	15	1	1	5	0	/	/
COc1ccc(C(=O)NC(=S)Nc2cccnc2)cc1OC	-4	-4	2	8.9*	0	30	-2	-1
Cc1ccccc1NS(=O)(=O)c1nnc(NC(=O)C(C)C)s1	-7	-2	-7	-1	4	4	/	/
C/C(=N/Nc1ccc(C(=O)O)cc1)c1ccc(O)c(O)c1O	-3	3	-3	29*	3	35	32*	8.4*
O=C(CSc1nnc(COc2ccc(Cl)cc2)o1)N1CCCCC1	-7	2	4	0	0	-4	/	/
Cc1cccc(N/N=C/c2ccc(O)c(O)c2O)c1	2	-3	2	26*	-4	-4	23*	13*
COc1cc(/C=C2\C(=O)N(c3ccc(S(N)(=O)=O)cc3)N=C2C)ccc1OC(=O)c1ccco1	-2	1	5	10*	-2	-9	-1	0
O=C(CCc1ccc(S(=O)(=O)N2CCOCC2)cc1)N/N=C/c1ccc(O)c(O)c1O	-9	1	2	13*	-12	-10	11*	9.4*
COc1ccccc1C(=O)NCC1CCN(c2ccc(S(=O)(=O)N3CCOCC3)cc2)CC1	-3	-2	1	22*	-12	-9	13*	-1
CC(C)C(NC(=O)CCNC(=O)c1ccc(C(C)(C)C)cc1)c1nc2ccccc2[nH]1 (stereo not drawn)	-1	/	-2	2	0	/	/	/
O=[N+]([O-])c1ccc(N/N=C/c2ccc(O)c(O)c2O)c(S(=O)(=O)N2CCOCC2)c1	-10	/	/	14*	-7	100*	9.5*	13*
CCc1nnc(NC(=O)C2CCCCN2S(=O)(=O)c2ccccc2)s1 (stereo not drawn)	-2	2	-10	-2	-1	14	/	/
O=C1CCC([N+](=O)[O-])C(c2ccc(Br)cc2)N1 (stereo not drawn)	-3	1	-1	11*	7	3	8.1*	-1
CC(C)(C)NC(=O)c1ccc(NC(=O)c2ccccc2-c2ccccc2C(=O)O)cc1	4	0	-4	6.5*	1	6	0	1
CCN1CCN(Cc2c(O)ccc3c(=O)c(-c4ccccc4OC)coc23)CC1	-1	3	0	3	1	-1	/	/
CCCCNC(=O)Cn1c(=O)c2c(ncn2CCC(C)C)n(Cc2ccccc2)c1=O	-6	-4	1	20*	0	-2	-1	0
